The values that follow come from PubChem BioAssay AID1852 (Sanford-Burnham Center for Chemical Genomics, 2009).

Out of some 2,500 compounds screened, about 1,100 (44%) were called active.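 Rule for the calls: active = inhibition above 50% at 4 µM in the single-point screen; inactive = inhibition of 50% or less.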 So high a share suggests a set chosen from earlier hits. The list shows a part of the results.

A short description of this test: TNF-a-driven NF-kB reporter inhibitors, primary screen, selectivity assay for NOD1/NOD2 signaling inhibitor project, cell-based, HEK293T NF-kB-Luc, luminescence (AID 1852). The note with it: TNF-a induced, 14 h, at 4 µM, hits give high values.
For orientation: inhibition means the drop in the measured response relative to a control, in per cent. Take `COc1ccc(/C=C/C(=O)c2c(C)cc(C)[nH]c2=O)c2ccccc12`: the inhibition was 20.8% (inactive).
Turning to `COc1ccc(CCNC(=O)c2cc(=O)c3cc(C)ccc3o2)cc1OC`, the inhibition is 19.4% (inactive).
For `Cc1ccccc1NC(=O)C1CCN(c2cc(-c3ccccc3)nc3ncnn23)CC1` the value was 46% (inactive).
To `O=S(=O)(Nc1nc2ccccc2nc1Nc1ccc2c(c1)OCO2)c1ccc(F)cc1` belongs 18% (inactive).
To `Cc1ccc(-c2nnc(Sc3nc4ccccc4o3)c3ccccc23)cc1` belongs -46.1% (inactive).
For `O=C(CCl)Nc1cc(S(=O)(=O)N2CCCCCC2)ccc1Cl`, the inhibition was 17.6% (inactive).
With `Cc1c(C#N)c(NC(=O)CCl)n(Cc2ccccc2)c1C`, the inhibition was 95.9% (active).
To `C=CC[n+]1ccc(/C=C2\C=Cc3cc(C)ccc3N2CC)c2ccccc21` belongs 84.9% (active); to `COc1ccc(CNc2ncnc3ccccc23)cc1`, 65.6% (active).
For `CCOC(=O)c1sc2nc(CSc3ccccc3)[nH]c(=O)c2c1C` the value was -7.9% (inactive); for `Cc1ccc(Cl)cc1N1CCN(C(=O)CSc2nnc3n2C(C)(C)Cc2ccccc2-3)CC1`, 95.1% (active); for `COc1ccc(Cc2noc(CN3CCN(Cc4cccc(Cl)c4)CC3)n2)cc1OC`, 35.8% (inactive).
For `Cc1cccc(-n2ncc3c(N(C)C4CCCCC4)ncnc32)c1` the value was -64.4% (inactive).
Regarding `C=CCNc1ncnc2ccc(Br)cc12`, the inhibition was 25.1% (inactive).
For `Cn1c(SC2=CS(=O)(=O)c3ccccc32)nc2ccccc21` the value was 56% (active); for `Cn1nc([N+](=O)[O-])nc1Sc1cccc2cccnc12`, 31.7% (inactive).
For `Cc1cc(C(=O)Nc2c(C)nn(Cc3c(Cl)cccc3Cl)c2C)no1` the value was -34.2% (inactive); for `CC1CCC/C=C/C(=O)c2c(O)cc(O)cc2CC(=O)O1` (stereo not drawn), 74.9% (active); for `Cc1ccc(-c2csc(=Nc3cccnc3)n2CCCn2ccnc2)cc1C`, 94.3% (active).
For `Cc1ccc(-c2csc(N3CCC(NS(=O)(=O)c4ccc5c(c4)OCCO5)CC3)n2)cc1` the value was 48.7% (inactive); for `Cc1cnc(NC(=O)C2CC(=O)N(c3cccc(Cl)c3)C2)s1` (stereo not drawn), 92.4% (active); for `CCCn1c(NC(=O)c2ccc(Cl)c(S(=O)(=O)N3CCCC3)c2)nc2ccccc21`, 24.9% (inactive).
As to `Cc1ccc(C)c(-n2c3nc(=O)[nH]c(=O)c-3cc3cc([N+](=O)[O-])ccc32)c1`, the inhibition is 58.5% (active).
For `COc1ccc(-c2csc3ncnc(NCCN4CCOCC4)c23)cc1` the value was 89.9% (active); for `O=[N+]([O-])c1ccc(/C=N/N=C/c2ccc([N+](=O)[O-])o2)o1`, 83% (active); for `Cc1ccc(/C=C2\SC(=S)N(C(Cc3ccccc3)C(=O)O)C2=O)cc1` (stereo not drawn), 25.1% (inactive).
To `CCOc1ccccc1C(=O)N1CCN(C(c2ccccc2)c2ccccc2)CC1` belongs 22.1% (inactive).
To `CC(=O)NC(c1cccs1)c1cc([N+](=O)[O-])c2cccnc2c1O` (stereo not drawn) belongs 105% (active); to `CCN1/C(=C/C=C/C=C/C=C/c2sc3ccccc3[n+]2CC)Sc2ccccc21`, 62.2% (active).
For `CNC(=O)c1nnsc1S(=O)(=O)c1ccc(Cl)cc1`, the inhibition is 91.4% (active).
For `CCOC(=O)c1ccc(NC(=O)c2ccc(CN3CCc4ccccc4C3)cc2)cc1` the value was 46.3% (inactive).
To `COc1ccccc1-c1nnc(SCC(=O)Nc2nc(-c3ccccc3)cs2)n1C` belongs 31.2% (inactive); to `Cc1ccc(C)c(N2CCN(C(=O)CCCCCn3c(=S)[nH]c4ccc(N5CCOCC5)cc4c3=O)CC2)c1`, 96.5% (active); to `COc1ccc2[nH]c3c(c2c1)CCN1C(=O)N([C@@H](C)C(=O)NC2CC2)C(=O)[C@]31C`, 24.6% (inactive).
To `C=C(CCC(=O)c1ccccc1)C(=O)c1ccccc1` belongs -0.6% (inactive).
For `CCn1cc([N+](=O)[O-])c(C(=O)N2N=C(c3ccc4ccccc4c3)CC2c2cc(Br)ccc2O)n1` (stereo not drawn), the inhibition is -56.7% (inactive).
`COc1ccc(Cc2nc(-c3ccc(-n4cccc4)cc3)no2)cc1OC`: the inhibition is 48.8% (inactive).
Take `CCC(=O)Nc1cccc(C(=O)/C=C/c2cc(Br)ccc2OC)c1`: the inhibition was 77.3% (active).
For `CC(=O)N1CCCc2cc(S(=O)(=O)N3CCCC(C(=O)N4CCN(c5cc(C)ccc5C)CC4)C3)ccc21` (stereo not drawn) the value was 45.4% (inactive); for `O=[N+]([O-])c1cc(Cl)c(O)c2ncccc12`, 102% (active).
To `Cc1nc(C)c(-c2ccc(SCC(=O)Nc3cccc(Cl)c3)nn2)s1` belongs 35% (inactive); to `CC(C)(C)c1ccc(C(=O)Nc2sc3c(c2C(=O)O)CCC3)cc1`, -51.1% (inactive).
To `O=c1cc(CSc2ccc(Cl)cc2)nc(-c2ccccn2)[nH]1` belongs 102% (active).
`COc1ccc(CCNC(=O)c2ccc3c(c2)N(Cc2ccccc2)CCS3)cc1OC`: the inhibition was -41.1% (inactive).
To `C/C(=N\NC(=O)c1nnn(-c2nonc2N)c1CN1CCCCC1)c1ccccc1O` belongs 64.6% (active); to `COc1cccc(CN(C)C(=O)c2cc(COc3ccc4ncccc4c3)on2)c1`, 56.4% (active); to `COc1ccccc1N1CCN(C(=O)C2CCCN(S(=O)(=O)c3ccc4c(c3)oc(=O)n4C)C2)CC1` (stereo not drawn), 19.5% (inactive).
On to `C=C1C(=O)[C@@]23[C@H](O)C[C@@H]4C(C)(C)CC[C@H](O)[C@@]4(C)[C@@H]2CC[C@@H]1[C@H]3O`, for which the inhibition was 68.9% (active).
For `CCN(CC)C(=O)C1CCCN(C(=O)c2cc(COc3ccc4ncccc4c3)on2)C1` (stereo not drawn) the value was 36% (inactive); for `Cc1nnc(SCC(=O)N2CCC(c3noc4ccc(F)cc34)CC2)s1`, 84.5% (active).
For `O=c1c(Cl)c(Cl)cnn1Cc1nnc(-c2ccccc2Br)o1` the value was 108% (active).
For `Cc1ccc(Nc2cc(C)nn2-c2nc(C)cc(=O)[nH]2)cc1` the value was 107% (active).
With `O=C(Nc1cc(Cl)ccc1-n1cncn1)c1ccc([N+](=O)[O-])s1`, the inhibition was 34.3% (inactive).
`O=C(NC1CCCCC1)C(c1cccnc1)N(C(=O)CCl)c1cccc(Cl)c1` (stereo not drawn): the inhibition was 75.7% (active).
For `COc1ccc(-n2cc(C#N)c(=O)[nH]c2=O)cc1` the value was 47.1% (inactive).
Take `O=[N+]([O-])c1ccc(Sc2nccn2Cc2ccccc2)c([N+](=O)[O-])c1`: the inhibition is -0.6% (inactive).
To `c1cc(-c2nnc3sc(C4CCCCC4)nn23)ccn1` belongs 57.5% (active).
For `Cc1nc2ccc(NC(=O)c3cccc(S(=O)(=O)N(C)c4ccccc4)c3)cc2s1` the value was 53.4% (active); for `C/C(=N\NC(=O)c1cc(-c2cccs2)nc2ccccc12)c1ccccn1`, 106% (active); for `O=S(=O)(Nc1nc2ccccc2[nH]1)c1ccccc1`, 34.8% (inactive).
For `CC(C)c1ccc(S(=O)(=O)c2cc3cc(Br)ccc3oc2=O)cc1` the value was 32.3% (inactive); for `O=c1nc(/C=C/c2cc([N+](=O)[O-])ccc2Cl)cc(C(F)(F)F)[nH]1`, -16.6% (inactive).
With `CC(C)COc1ccc(C(=O)Nc2sc3c(c2C(=O)O)CC(C)(C)OC3)cc1`, the inhibition is 35.4% (inactive).
For `CCc1ccc(OCC(=O)Nc2ccc(-c3cc4ccccc4oc3=O)c(OC)c2)cc1` the value was 51.2% (active).
To `S=C(N/N=C/c1ccc2ncccc2c1)Nc1cccnc1` belongs 29.3% (inactive); to `CCN(c1ccc(C)cc1)S(=O)(=O)c1nnc(NC(=O)c2ccco2)s1`, 10.4% (inactive).
`Cc1ccc(S(=O)(=O)Nc2cc(C(C(=O)OC(C)C)C(=O)C(F)(F)F)c(O)c3ccccc23)c(C)c1` (stereo not drawn): the inhibition is 72% (active).
In the case of `CC1=C/C(=N\OS(=O)(=O)c2ccccc2)C=CC1=O`, the inhibition is 57.4% (active).
To `COc1ccc(C(=O)n2cc(C(=O)c3cc(C)ccc3O)cn2)cc1OC` belongs 36.5% (inactive); to `O=C(Nc1ccc(Oc2cccnc2)nc1)c1ccc(C(F)(F)F)cc1`, 42.6% (inactive); to `CC(C)(C)c1ccc(-c2noc(CCC(=O)Nc3cccnc3)n2)cc1`, 71.6% (active).
For `COc1ccc(-c2csc3ncnc(NCCCO)c23)cc1` the value was 60.7% (active).
To `COc1cc(/C=N/Nc2nc3c(c(=O)n(C)c(=O)n3C)n2Cc2ccccc2)ccc1OC(=O)c1ccco1` belongs 52.5% (active); to `Cc1cc(C)cc(NC(=O)CSc2nnc(Cc3cccn3C)n2-c2ccc(F)cc2)c1`, 59.6% (active).
In the case of `Cc1ccc(C)c(OCC(=O)Nc2nc3ccc([N+](=O)[O-])cc3s2)c1C`, the inhibition was 43.5% (inactive).
To `Oc1[nH]c2ccccc2c1N=NC(=S)N1CCOCC1` belongs 94.8% (active); to `Cc1ccc(NC(=O)C2=C(c3ccccc3)S(=O)(=O)CCS2(=O)=O)cc1`, 65% (active).
For `Cc1ccc(-n2nc3c(=O)n(C(C)C(=O)NCCCc4ccccc4)nc(C)c3c2C)cc1` (stereo not drawn) the value was 53.9% (active).
To `O=C(O)c1ccc(N/N=C/c2ccc(OC(=O)c3cccc(Cl)c3)cc2)cc1` belongs -26.3% (inactive); to `O=C(CCl)N(c1ccccc1)c1c[nH]c2ccccc12`, 103% (active); to `CN(C)c1ccc(C(=O)Nc2nnc(-c3ccc(Cl)cc3)o2)cc1`, 106% (active).
Turning to `COc1ccc2cc3c(N)nn(C(=O)Cc4c[nH]c5ccccc45)c3nc2c1`, the inhibition is 91.9% (active).
For `CC1CCCCC1NC(=O)NC(=O)CCl` (stereo not drawn) the value was 68.1% (active).
To `O=C(Nc1ccc([N+](=O)[O-])cc1)Nc1nc(-c2ccc(Cl)s2)cs1` belongs 42.8% (inactive).
For `O=C(Nc1nnc(-c2ccc3c(c2)CCCC3)o1)c1ccccc1` the value was 106% (active).
Turning to `O=C(O)CSc1ncnc2sc3c(c12)CCCC3`, the inhibition was 31.1% (inactive).
To `COc1cc(CNc2ccc3[nH]c(=O)[nH]c3c2)ccc1OCc1c(F)cccc1Cl` belongs 49.2% (inactive).
To `CCN(CC)S(=O)(=O)c1cccc(C(=O)Nc2nc3cc4c(cc3s2)OCCO4)c1` belongs 22% (inactive); to `O=C(c1ccc(S(=O)(=O)c2cccc(Cl)c2)c([N+](=O)[O-])c1)N1CCN(Cc2ccccc2)CC1`, 53.1% (active); to `Cc1nc2cc(NC(=O)c3ccc([N+](=O)[O-])s3)ccc2s1`, 31.8% (inactive).
For `CCCCCCCCCCn1c2c(c(=N)c3c1CCC3)CCC2` the value was 78.4% (active); for `C[C@@H](C(=O)Nc1ccc2ccccc2c1)[C@@H]1C[C@@]1(C)[C@@H](NC(=O)c1cnccn1)c1ccccc1`, -2.6% (inactive); for `Cc1cc(/C=N/n2cnnc2)c(C)n1-c1ccc(OCc2ccc(Cl)cc2Cl)cc1`, 71.9% (active).
